Results published in PubChem BioAssay AID1159580 (chemical genetic matrix, 2015).
Among all 5,500 compounds or so, about 2,000 (36%) were called active. Inconclusive results (about 18%) are left out. Cut-off read from the data, not from the text of the source: active = normalized growth mostly below about 0.91 (no sharp cut-off); inconclusive = no clear call, values can overlap the other calls; inactive = mostly above about 0.92. The list shows a part of the results.

Assay: chemical genetic growth profiling, strain panel (AID 1159580);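 note: tested at 20 µM; growth read once vehicle control cultures reached saturation at 30 °C; 1 = growth at the plate median or of vehicle wells; lower values mean less growth of the strain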
Conditions: growth OD

Measured: normalized growth

CCC(=O)O[C@H]1CCC2C3CCC4=CC(=O)CC[C@]4(C)C3CC[C@@]21C (some centres not stated)
inactive: S. cerevisiae deletion strains, locus YJR066W, strain TOR1, hits give low values 0.884 | S. cerevisiae deletion strains, locus YKL009W, strain mrt4, hits give low values 0.974 | S. cerevisiae deletion strains, locus YKL068W, hits give low values 0.972 | S. cerevisiae deletion strains, locus YKR026C, strain gcn3, hits give low values 0.96 | S. cerevisiae deletion strains, locus YKR091W, strain srl3, hits give low values 0.948 | S. cerevisiae deletion strains, locus YLL001W, strain dnm1, hits give low values 0.989 | S. cerevisiae deletion strains, locus YLL026W, hits give low values 0.971 | S. cerevisiae deletion strains, locus YLL041C, strain sdh2, hits give low values 0.957 | S. cerevisiae deletion strains, locus YLR027C, strain aat2, hits give low values 0.93 | S. cerevisiae deletion strains, locus YLR058C, strain SHM2, hits give low values 0.956 | S. cerevisiae deletion strains, locus YLR102C, strain apc9, hits give low values 0.99 | S. cerevisiae deletion strains, locus YLR113W, strain HOG1, hits give low values 0.941 | S. cerevisiae deletion strains, locus YLR221C, strain rsa3, hits give low values 0.925 | S. cerevisiae deletion strains, locus YLR262C, strain YPT6, hits give low values 0.633 | S. cerevisiae deletion strains, locus YLR268W, strain sec22, hits give low values 0.934 | S. cerevisiae deletion strains, locus YLR357W, strain rsc2, hits give low values 0.944 | S. cerevisiae deletion strains, locus YLR370C, strain arc18, hits give low values 0.955 | S. cerevisiae deletion strains, locus YLR384C, strain iki3, hits give low values 0.969 | S. cerevisiae deletion strains, locus YML016C, strain PPZ1, hits give low values 0.982 | S. cerevisiae deletion strains, locus YML120C, strain ndi1, hits give low values 0.952 | S. cerevisiae deletion strains, locus YML124C, strain tub3, hits give low values 0.972 | S. cerevisiae deletion strains, locus YMR058W, strain fet3, hits give low values 0.916 | S. cerevisiae deletion strains, locus YMR078C, strain ctf18, hits give low values 0.978 | S. cerevisiae deletion strains, locus YMR125W, strain sto1, hits give low values 0.913 | S. cerevisiae deletion strains, locus YMR129W, hits give low values 0.942 | S. cerevisiae deletion strains, locus YMR231W, strain pep5, hits give low values 0.957 | S. cerevisiae deletion strains, locus YMR263W, strain SAP30, hits give low values 0.963 | S. cerevisiae deletion strains, locus YMR307W, strain GAS1, hits give low values 0.917 | S. cerevisiae deletion strains, locus YNL067W, strain RPL9B, hits give low values 0.985 | S. cerevisiae deletion strains, locus YNL183C, strain NPR1, hits give low values 0.89 | S. cerevisiae deletion strains, locus YNL250W, strain rad50, hits give low values 1 | S. cerevisiae deletion strains, locus YNL271C, strain bni1, hits give low values 0.963 | S. cerevisiae deletion strains, locus YNL298W, strain CLA4, hits give low values 0.949 | S. cerevisiae deletion strains, locus YNL322C, strain KRE1 (second series), hits give low values 0.952 | S. cerevisiae deletion strains, locus YNL322C, strain KRE1, hits give low values 0.958 | S. cerevisiae deletion strains, locus YNR049C, strain mso1, hits give low values 0.932 | S. cerevisiae deletion strains, locus YNR052C, strain pop2, hits give low values 0.924 | S. cerevisiae deletion strains, locus YOL006C, strain TOP1, hits give low values 0.74 | S. cerevisiae deletion strains, locus YOL012C, strain htz1 0.608 | S. cerevisiae deletion strains, locus YOL147C, strain pex11, hits give low values 0.967 | S. cerevisiae deletion strains, locus YOR001W, strain rrp6, hits give low values 0.971 | S. cerevisiae deletion strains, locus YOR061W, strain CKA2, hits give low values 0.971 | S. cerevisiae deletion strains, locus YOR069W, strain VPS5, hits give low values 0.976 | S. cerevisiae deletion strains, locus YOR070C, strain gyp1, hits give low values 0.944 | S. cerevisiae deletion strains, locus YOR080W, strain dia2, hits give low values 0.941 | S. cerevisiae deletion strains, locus YOR136W, strain idh2, hits give low values 0.965 | S. cerevisiae deletion strains, locus YOR144C, strain elg1, hits give low values 0.968 | S. cerevisiae deletion strains, locus YOR231W, strain MKK1, hits give low values 0.988 | S. cerevisiae deletion strains, locus YOR265W, strain rbl2, hits give low values 0.946 | S. cerevisiae deletion strains, locus YOR290C, strain snf2, hits give low values 0.892 | S. cerevisiae deletion strains, locus YOR316C, strain cot1, hits give low values 0.987 | S. cerevisiae deletion strains, locus YPL055C, strain LGE1, hits give low values 0.794 | S. cerevisiae deletion strains, locus YPL106C, strain sse1, hits give low values 0.906 | S. cerevisiae deletion strains, locus YPL240C, strain hsp82, hits give low values 0.978 | S. cerevisiae deletion strains, locus YPL256C, strain CLN2, hits give low values 0.982 | S. cerevisiae deletion strains, locus YPR119W, strain clb2, hits give low values 0.981 | S. cerevisiae deletion strains, locus YPR141C, strain kar3, hits give low values 0.976 | S. cerevisiae deletion strains, locus YPR163C, strain tif3, hits give low values 0.933 | S. cerevisiae deletion strains, locus YPR167C, strain met16, hits give low values 0.971 | S. cerevisiae deletion strains, strain wtn01, hits give low values 0.924 | S. cerevisiae strains, strain wild type, hits give low values 0.944
active: S. cerevisiae deletion strains, locus YKL085W, strain MDH1 (second series), hits give low values 0.901 | S. cerevisiae deletion strains, locus YKL085W, strain MDH1, hits give low values 0.901 | S. cerevisiae deletion strains, locus YKL160W, strain elf1, hits give low values 0.882 | S. cerevisiae deletion strains, locus YKR001C, strain vps1, hits give low values 0.861 | S. cerevisiae deletion strains, locus YLR039C, strain RIC1, hits give low values 0.653 | S. cerevisiae deletion strains, locus YLR258W, strain gsy2, hits give low values 0.899 | S. cerevisiae deletion strains, locus YLR262C, strain YPT6 (second series), hits give low values 0.671 | S. cerevisiae deletion strains, locus YLR320W, strain mms22, hits give low values 0.83 | S. cerevisiae deletion strains, locus YLR330W, strain CHS5, hits give low values 0.821 | S. cerevisiae deletion strains, locus YLR342W, strain FKS1 (second series), hits give low values 0.745 | S. cerevisiae deletion strains, locus YLR342W, strain FKS1, hits give low values 0.779 | S. cerevisiae deletion strains, locus YLR371W, strain rom2, hits give low values 0.783 | S. cerevisiae deletion strains, locus YLR418C, strain cdc73, hits give low values 0.672 | S. cerevisiae deletion strains, locus YML032C, strain rad52, hits give low values 0.889 | S. cerevisiae deletion strains, locus YMR205C, strain PFK2, hits give low values 0.785 | S. cerevisiae deletion strains, locus YMR223W, strain ubp8, hits give low values 0.888 | S. cerevisiae deletion strains, locus YNL071W, strain lat1, hits give low values 0.719 | S. cerevisiae deletion strains, locus YNL233W, strain BNI4, hits give low values 0.803 | S. cerevisiae deletion strains, locus YNL248C, strain rpa49, hits give low values 0.86 | S. cerevisiae deletion strains, locus YNL307C, strain MCK1, hits give low values 0.679 | S. cerevisiae deletion strains, locus YOR083W, strain WHI5, hits give low values 0.796 | S. cerevisiae deletion strains, locus YOR106W, strain vam3, hits give low values 0.837 | S. cerevisiae deletion strains, locus YOR184W, strain ser1, hits give low values 0.523 | S. cerevisiae deletion strains, locus YOR270C, strain vph1, hits give low values 0.653 | S. cerevisiae deletion strains, locus YPL051W, strain arl3, hits give low values 0.89 | S. cerevisiae deletion strains, locus YPL078C, strain atp4, hits give low values 0.869
